Results published in PubChem BioAssay (NCI).
Where “and” joins values, the source holds several entries; their conditions need not be identical. Identical values can stand only once. Compounds without any hit were thinned out: in the full panel of roughly 83,000, 20% have a hit.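 A percent growth of 40 corresponds to 60% growth inhibition; 0 means no net growth; -100 means all cells died. Active threshold: below 10.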 Unmarked numbers belong to inactive results. Calls of active or inactive are those of the source.

What was measured:
Assay in all cases: NCI-60 one-dose screen, 48 h (100 = growth as untreated, 0 = no growth, -100 = all killed)
Conditions in all cases: 10 µM unless noted
HCT-15 colon = tested on: HCT-15 colon
HT29 colon = tested on: HT29 colon
SNB-75 CNS = tested on: SNB-75 CNS
SNB-19 CNS = tested on: SNB-19 CNS
U251 CNS = tested on: U251 CNS
PC-3 prostate = tested on: PC-3 prostate
SK-MEL-5 melanoma = tested on: SK-MEL-5 melanoma
UACC-62 melanoma = tested on: UACC-62 melanoma
LOX IMVI melanoma = tested on: LOX IMVI melanoma
SK-MEL-28 melanoma = tested on: SK-MEL-28 melanoma

SMILES | growth (HCT-15 colon) | growth (HT29 colon) | growth (SNB-75 CNS) | growth (SNB-19 CNS) | growth (U251 CNS) | growth (PC-3 prostate) | growth (SK-MEL-5 melanoma) | growth (UACC-62 melanoma) | growth (LOX IMVI melanoma) | growth (SK-MEL-28 melanoma)
COc1ccc2c(c1)C(Sc1ccc(F)cc1)c1c(nc(N)c(C#N)c1N)O2 (stereo not given) | 80.6% | 94.3% | 66.5% | 79.7% | 82% | 55.1% | 91.2% | 74.1% | 60.9% | 112%
O=C(NNC(=S)NCCc1ccccc1)c1ccc(OCc2nc3ccc(Cl)cc3[nH]2)cc1 | 66.9% | 100% | 128% | 75.6% | 88.2% | 67.1% | 41.6% | 63.3% | 80.4% | 101%
Clc1ccc(CNc2nc(SCCN3CCOCC3)nc3c2cnn3CC(Cl)c2ccc(Br)cc2)cc1 (stereo not given) | 1.95% (active) | -51.5% (active) | 76.2% | 50.4% | 38.3% | 34.3% | 42.3% | 57.5% | 30.9% | 56.2%
COc1ccc(N=Nc2c(N)nn3c(-c4ccc(F)cc4)ccnc23)cc1 | 54% | 58.6% | 110% | 97.1% | 69.8% | 82.2% | 91.1% | 71.3% | 86.8% | 63.1%
Nc1cccc(-n2c(COc3ccc(I)cc3)nc3ccccc32)c1 | 74.6% and 104% | 78.7% and 114% | 52.9% and 91.4% | 93.5% and 98.6% | 84.8% and 101% | 63.9% and 104% | 60% and 99.8% | 57.6% and 92.2% | 80% and 101% | 98.9% and 98.7%
Nc1nnc(-c2cncc(Br)c2)c(-c2c[nH]c3ccc(Cl)cc23)n1 | 55.4% | 106% | 57.2% | 73.1% | 83.9% | 90.5% | 70.4% | 73.7% | 77.3% | 91.2%
COc1cc(CNC(=O)C[C@H](C)CCC=C(C)C)ccc1OCc1cn(-c2ccc(Cl)c(Cl)c2)nn1 | 29.4% | 78.3% | 47.2% | 81.3% | 48.2% | 65.9% | 71.9% | 69.3% | 50.6% | 89.3%
CCOC(=O)/C(F)=C/C1CC1C(c1ccccc1)c1ccccc1 (stereo not given) | 67% | 80.6% | 90.4% | 95.9% | 109% | 78.8% | 88.9% | 65.1% | 84.9% | 103%
O=C(N/N=C/c1ccoc1)c1[nH]c2ccc(Br)cc2c1-c1ccccc1 | -100% (active) | -50.2% (active) | -79.6% (active) | -97.5% (active) | -81.5% (active) | -37.3% (active) | -97.2% (active) | -99.6% (active) | -100% (active) | -93.7% (active)
C#CCN(C)CCCOc1ccc(N(CC)C(=O)c2cc(C(C)C)c(O)cc2O)cc1Cl | -52.8% (active) | 7.04% (active) | -1.15% (active) | 11.2% | 1.31% (active) | 12.6% | -95.9% (active) | -66% (active) | -95.4% (active) | 5.69% (active)
Cc1ccc2nc(SCc3ccccc3F)n(-c3ccccc3)c(=O)c2c1 | 83.3% | 78.7% | 156% | 96.8% | 99.4% | 77.9% | 93.9% | 74.3% | 84.9% | 100%
Fc1ccc(Nc2nnc(-c3c[nH]c4ccccc34)o2)cc1 | 66.7% | 102% | 88.9% | 85% | 84.8% | 70.8% | 91.4% | 77.8% | 72.2% | 106%
Nc1nn2c(-c3cc4cc(Br)ccc4oc3=O)ccnc2c1N=Nc1ccccc1 | 53.4% | 22.4% | -59.8% (active) | -54.5% (active) | -11.2% (active) | 14.4% | -20.8% (active) | 31.6% | 18% | 52.5%
Oc1ccc(Cl)c(Nc2ncnc3c2cnn3CC(Cl)c2ccc(Br)cc2)c1 (stereo not given) | 37.9% | 57.2% | 3.71% (active) | 57.4% | 53.5% | 44.5% | 48.8% | 55.6% | 0.654% (active) | 78.4%
Cc1ccc(C(=O)Nc2cc(-n3cnc(F)c3)cc(C(F)(F)F)c2)cc1C#Cc1cnc2cccnn12 | 36.2% | 35.4% | 132% | 106% | 83.7% | 89.8% | 38.3% | 26% | 22% | 29.3%
CN1CCc2c(sc3ncnc(N/N=C/c4cccc(Cl)c4Cl)c23)C1 | -14.5% (active) | -12.7% (active) | 76.3% | 4.21% (active) | -96.3% (active) | 96% | 80.7% | 92.5% | -82.5% (active) | 103%
CC1=C(C(=O)OC(C)C)C(c2ccc(O)cc2)NC(=O)N1 (stereo not given) | 105% | 107% | 115% | 95% | 103% | 92.1% | 107% | 95.4% | 98% | 112%
O=C(Nc1nc2ccc([N+](=O)[O-])cc2s1)Nc1ccccc1F | 13.9% | 5.55% (active) | 18.8% | 10.2% | 6.8% (active) | 13.9% | -51.6% (active) | 22.4% | 10.5% | 22%
COC(=O)c1cc(C(=O)C(C)(C)C)n2c3ccccc3c3ccccc3c12 | 65.6% | 99.4% | 84.1% | 109% | 97% | 59.2% | 88.6% | 66.7% | 91.1% | 99.2%
COc1ccc(-c2cc(C)nc3[nH]c(=O)sc23)cc1 | 88.1% | 93.3% | -4.05% (active) | 53.6% | 9.93% (active) | 81.3% | 80.4% | 60.9% | 45.9% | 89.8%
COc1ccc2[nH]cc(-c3cc4nc(-c5cn(C)c6ncccc56)cc(N)n4n3)c2c1 | -25.1% (active) | -59.1% (active) | 51.8% | 26% | -42.4% (active) | 9.79% (active) | -56.5% (active) | 85.9% | -85.3% (active) | 82.6%
COc1ccc(NC(=O)NN2C(=O)c3ccccc3N(C)C2c2ccc(OC)cc2)cc1 (stereo not given) | 103% | 109% | 91% | 94% | 105% | 89.2% | 92.6% | 78.1% | 98.1% | 102%
N#C/C(=C/c1ccc([N+](=O)[O-])cc1)c1nnc(NC(=O)c2ccc(-n3c(=O)[nH]c4ccccc4c3=O)cc2)s1 | 93.3% | 110% | 110% | 87.1% | 89.5% | 90.9% | 99% | 99.2% | 90.5% | 100%
COc1sc(/C=N/NC(=O)c2[nH]c3ccc(Br)cc3c2-c2ccccc2)cc1Br | 7.77% (active) | -26.9% (active) | 57.1% | 14.7% | -11.2% (active) | 19.4% | -53.5% (active) | 17% | -23.4% (active) | 18.2%
